Giardia killer = kills Giardia lamblia. Giardia lamblia trophozoite viability. activity change, % at 7.66 µM, hits read low. actives 0.15% (n = 340,000); in the data active = activity change below about -80%; inconclusive = between about -30% and that limit;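 note: parasites exposed to compound for two days anaerobically before the ATP read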
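Each well holds 100 Giardia trophozoites and compound. After two days (48 hrs) at 37 deg C in anaerobic conditions, ATP is quantified by luminescence.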
A549 tox = counter-screen for Nrf2 inhibitors: cytotoxicity in A549 cells; A549 ARE-Fluc cells, CellTiter-Fluor viability, 18-24 h; Potency, µM (doses to about 46 µM), inactives show at the top dose activity change, negative = cytotoxicity, actives largely listed as inhibitors; actives 0.16% (n = 390,000); AID 504648; note: potency is the fitted concentration of half-maximal effect
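A549 ARE-Fluc cells in 5% FBS OPTI-MEM, 5000 cells/well, rested 2 h then exposed to compounds in concentration-response for 18-24 h at 37 °C. Viability by CellTiter-Fluor fluorescence (Ex 405/Em 525) after 30 min; luciferase luminescence (BugLite, 15 min, RT) read afterwards.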
KB-3-1 cytotox = KB-3-1 parental cell cytotoxicity; KB-3-1 viability, CellTiter-Glo ATP luminescence, 72 h; Potency, µM (doses to about 46.1 µM), actives largely listed as cytotoxic; actives 1.4% (n = 400,000); AID 1347075; note: potency is the fitted concentration of half-maximal effect; nearly all actives have a fitted effect of over 60% in size
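Cytotoxicity in the drug-sensitive parental line KB-3-1 was scored as loss of CellTiter-Glo luminescence following 72 h incubation with compound. Values come from curve fitting of normalized concentration-response data.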
PI4K2A block = blocks human PI4K2A kinase activity; actives 0.13% (n = 420,000); purified PI4K2A, ADP-Glo luminescence, 1 h; stronger effect = lower value; Q9BTU6; AID 1346378; activity change, negative = inhibition, % at 76.9 µM; in the data active = activity change below about -50%; inconclusive = mostly about -30% to -49%;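 note: -100% = wells without enzyme as full effect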
Target sequence (Q9BTU6 whole entry, looked up): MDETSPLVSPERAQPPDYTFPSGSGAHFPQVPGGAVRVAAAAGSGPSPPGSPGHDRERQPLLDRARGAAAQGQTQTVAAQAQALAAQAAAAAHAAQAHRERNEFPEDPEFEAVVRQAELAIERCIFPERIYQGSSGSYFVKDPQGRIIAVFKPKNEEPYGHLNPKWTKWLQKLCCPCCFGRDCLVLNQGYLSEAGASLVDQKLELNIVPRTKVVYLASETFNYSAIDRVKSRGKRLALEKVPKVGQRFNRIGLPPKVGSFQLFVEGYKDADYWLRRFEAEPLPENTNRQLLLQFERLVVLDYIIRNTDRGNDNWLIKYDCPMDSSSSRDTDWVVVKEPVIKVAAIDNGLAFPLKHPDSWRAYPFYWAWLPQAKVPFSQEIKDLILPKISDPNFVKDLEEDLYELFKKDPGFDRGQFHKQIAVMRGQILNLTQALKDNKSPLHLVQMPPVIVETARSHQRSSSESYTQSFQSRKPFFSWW
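PI4K2A activity was measured by ADP-Glo luminescence: enzyme (4 ug/mL stock) and phosphatidylinositol (1.2 mM stock) in Tris pH 7.5/MgCl2/EGTA/Triton X-100 buffer were reacted with ATP (300 microM stock) for one hour at ambient temperature.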
Nrf2 inh = inhibitors of Nrf2 signaling | Potency, µM (top dose mostly 46 µM), for the others: top-dose activity change, negative = inhibition, actives largely listed as inhibitors | A549 ARE-Fluc reporter, luciferase luminescence, 18-24 h | actives 2.1% (n = 360,000); note: potency is the fitted concentration of half-maximal effect; nearly all actives have a fitted effect of over 60% in size
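Quantitative HTS in A549 cells stably bearing an antioxidant response element-firefly luciferase construct. Inhibition of Nrf2-driven transcription was scored by luminescence after 18-24 h of compound exposure at 37 °C.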
KB-V1 cytotox = KB-V1 MDR subline cytotoxicity. actives 3.4% (n = 400,000). KB-V1 MDR cells viability, CellTiter-Glo, 72 h. AID 1347076. Potency, µM (series often up to 46.1 µM), hits mostly cytotoxic; note: potency is the fitted concentration of half-maximal effect; nearly all actives have a fitted effect of over 60% in size
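In this primary screen, KB-V1 cells overexpressing P-gp are incubated with library compounds (lowest to highest concentration) for 72 h at 37 degrees C before a luminescent ATP viability read.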
An asterisk follows results filed as active; i = inactive; ? = inconclusive; · = no result given; [ ] = remark or other dose. Most compounds without a hit are left out; they make up all but 5.7% or so of the library. Unless noted, calls come from the whole dose curve; as a rule, active = well fitted curve in the direction sought with a large enough effect; inconclusive = small, poorly fitted or top-dose-only effect, or another doubt; inactive = no such curve, though single readings can be large; an effect the other way counts as inactive or inconclusive. Unless noted, % is set by controls: 0 for no effect and ±100 for the full control effect.

SMILES | Giardia killer | A549 tox | KB-3-1 cytotox | PI4K2A block | Nrf2 inh | KB-V1 cytotox
NC(=O)c1ccc(-c2ccc(Br)cc2)o1 | -3 | 2% | 8.2µM* | 1 | 7% | 8.2µM*
Nc1ccc(/C=C/c2nc3ccccc3s2)cc1 | · | · | i | · | · | ?
O=C(C1CCC1)N1CCc2cc(S(=O)(=O)Nc3ccc4c(c3)OCO4)ccc21 | -22 | -8% | ? | -1 | 10µM* | ?
COc1cccc(-n2nnnc2SCC(=O)Nc2nc3c(s2)CCCC3)c1 | -1 | 6% | i | 1 | -9% | i
Cc1cccc2nc(-c3cccnc3)c(Nc3ccccc3)n12 | -3 | -4% | ? | 10 | ? | 18µM*
Cc1ccc(OCC(=O)N2CCc3ccccc3C2)cc1 | 0 | 1% | i | 3 | 4% | i
O=C(NCc1ccc(Cl)cc1)OCCN1C(=O)CCC12CCC(c1ccccc1)CC2 (stereo not given) | · | · | · | -3 | · | ·
Cc1[nH]c2ccccc2c1/C=N/NC(=S)NC(C)C | 6 | ? | i | -23 | 15µM* | ?
COc1cc(Cl)c(C)cc1NC(=O)c1cnn(-c2ccc(F)cc2F)c1C1CCN(C(=O)OC(C)(C)C)CC1 | · | 3% | i | 3 | ? | i
Cc1nnc(N2CCCCC2)c2ccccc12 | -7 | 3% | i | -3 | -4% | i
COc1cccc(C(C)NC(=O)c2c(F)cccc2Cl)c1 (stereo not given) | -3 | 0% | i | -2 | 5% | i
CC(=O)N1CCc2c(sc(NC(=O)CS(=O)(=O)c3ccc(F)cc3)c2C#N)C1 | -5 | 0% | ? | -4 | -10% | i
Cc1ccc(/C=N/NC(=O)CSc2nc3ccccc3c(=O)n2-c2ccccc2C)s1 | 10 | ? | ? | 2 | ? | 10µM*
C=CCN1C(=O)[C@H](CC(=O)NCC2CCCCC2)[C@@]2(C(=O)OCC)CCCC=C12 | · | · | · | -2 | · | ·
COc1cccc(CN2C(=O)C3(SCC(=O)N3c3ccc(F)cc3)c3ccccc32)c1 (stereo not given) | · | 6% | i | -2 | ? | ?
Cc1ccc(C)c(-n2c3nc(=O)[nH]c(=O)c-3cc3cc([N+](=O)[O-])ccc32)c1 | 17 | -22% | 23µM* | ? | ? | i
O=c1c2sc3nc(N4CCOCC4)c4c(c3c2ncn1C(c1ccccc1)c1ccccc1)CCCC4 | -10 | 16% | i | -2 | 11% | i
CCc1ccc(CN2CCC(n3nccc3NC(=O)c3ccccc3Cl)CC2)cc1 | 2 | -2% | i | 2 | 4% | 18µM*
COc1ccc(C2CC(C(F)(F)F)n3nc(C(=O)NCCN4CCOCC4)cc3N2)cc1 (stereo not given) | -1 | -3% | i | 4 | -20% | i
COC(=O)[C@]12C[C@H](CC(=O)N3CCOCC3)C(=O)N(Cc3cccc4ccccc34)C1=C[C@H](C1CCCC1)O[C@@H]2C | · | · | · | 4 | · | ·
COc1ccc(S(=O)(=O)Nc2ccc(C)cc2)cc1N(C)S(=O)(=O)c1ccc(Cl)cc1 | -9 | ? | ? | 1 | 18µM* | ?
CC1(CCc2ccccc2)NC(=O)N(CC(=O)Nc2ccc(OC(F)F)cc2)C1=O (stereo not given) | -10 | -20% | i | -2 | -22% | 21µM*
COc1ccc(S(=O)(=O)N2CCCCC2)cc1NC(=O)Cc1ccsc1 | 6 | 0% | · | -5 | -27% | ·
COc1ccc(NC(=S)NCCc2ccccc2OC)c(OC)c1 | -5 | 4% | ? | 0 | -3% | 21µM*
CC1(C)CC(=O)C2=C(C1)NC(Nc1nc3ccccc3o1)=NC2c1cccc(O)c1 (stereo not given) | 13 | ? | i | · | 21µM* | i
SMILES | Giardia killer | A549 tox | KB-3-1 cytotox | PI4K2A block | Nrf2 inh | KB-V1 cytotox
Cc1cc(NC(=O)COC(=O)c2ccc(S(=O)(=O)N3CCCc4ccccc43)cc2)no1 | -4 | -1% | 15µM* | 7 | -14% | ?
COC(=O)CCSc1nc(N2CCOCC2)c2c(c1C#N)CC(C)(C)OC2 | -4 | 1% | i | 0 | ? | i
S=C(NCCN1CCOCC1)Nc1cccc(Cl)c1 | -9 | 8% | i | -3 | 21% | ?
Cc1[nH]n(-c2ccc([N+](=O)[O-])cc2)c(=O)c1C=NCCN1CCN(C(=O)c2cccc(F)c2)CC1 | -2 | -5% | i | -13 | -5% | 16µM*
O=C(Nc1ccc(Cl)cc1)c1cc(S(=O)(=O)N2CCOCC2)cs1 | -4 | ? | ? | 4 | 4.6µM* | 9.2µM*
Nc1nnnn1-c1ccccc1 | · | · | · | 2 | · | ·
Cc1ccc2oc(C(=O)N(Cc3ccccc3F)C3CCS(=O)(=O)C3)c(C)c2c1 (stereo not given) | · | 0% | i | -6 | ? | i
COc1ccc(NC(=O)CN(C)C(=O)c2ccccc2OCC(=O)Nc2cccc(C(F)(F)F)c2)cc1 | 15 | 1% | i | -3 | -8% | i
CC(C)COc1ccc(C(=O)CCN2CCCCC2)cc1 | 3 | -4% | 15µM* | 12 | -26% | i
O=c1c2ccccc2nc2sc(Nc3cccc(N4CCNCC4)c3)nn12 | · | · | ? | · | · | i
COc1ccccc1NC(=S)N=Nc1c(O)[nH]c2ccc(Br)cc12 | -20 | -24% | 2.3µM* | 0 | ? | ?
COc1ccc(CC(=O)Nc2ccc(C)cc2S(=O)(=O)N2CCOCC2)cc1OC | · | · | · | -5 | · | ·
O=C1C(NS(=O)(=O)c2cccs2)=C(N2CCN(c3cccc(Cl)c3)CC2)C(=O)c2ccccc21 | -5 | ? | ? | -10 | 21µM* | i
CCCSc1ccc(-c2nn(-c3ccccc3)cc2/C=C(/C#N)C(=O)N2CCOCC2)cc1 | 31 | 10% | ? | 13 | ? | 23µM*
CCOc1ccc(C=Nn2c(-c3cccc(OC(C)C)c3)n[nH]c2=S)cc1 | · | · | · | 7 | · | ·
Cc1ccccc1C(=O)Nc1scc(-c2ccc(Br)cc2)c1C(=O)O | 1 | -25% | ? | -1 | 8.2µM* | i
N=C1/C(=C\c2ccc(OC(=O)c3ccccc3)cc2)C(=O)N=C2SC(N3CCOCC3)=NN12 | 6 | -7% | i | -3 | -5% | i
COc1ccc(S(=O)(=O)c2cn(C)c3cc(N4CCOCC4)c(F)cc3c2=O)cc1 | · | 1% | i | -2 | 0% | i
O=C(CSc1nccn1Cc1ccccc1)Nc1ccc2c(c1)OCO2 | · | 1% | · | -3 | · | ·
COC(=O)[C@]12C[C@H](CC(=O)NCC34CC5CC(CC(C5)C3)C4)C(=O)N(CCC3=CCCCC3)C1=C[C@H](C1CCCC1)O[C@@H]2C | · | · | · | -4 | · | ·

High-throughput results from PubChem BioAssay.
